In PubChem BioAssay (NCI):
Several values for one entry are separate records, joined by “and”; a condition that tells them apart may be missing. Identical values can stand only once. This is part of a sample that, as a whole, favours compounds with a hit. Of some 83,000 tested, about 20% had one in any assay.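 How to read the values: 0–100, growth inhibition (40 = 60% inhibited); 0, no net growth; -100 to 0, cell death (-40 = 40% of starting cells died; -100 = all dead).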 Unmarked numbers belong to inactive results. Activity calls are given as the source filed them. Rule for the calls: active = growth percent below 10; inactive = the rest.

These compounds were tested on MDA-MB-468 breast (assay: NCI-60 one-dose screen, 48 h (100 = growth as untreated, 0 = no growth, -100 = all killed)). Details: 10 µM unless noted.
With `CC(C)CCC1C(=O)NC(=O)NC1=O` the growth was 114%. `c1ccc(CSC(c2ccccc2)c2ccccc2)cc1` gave a growth of 124%. With `CC1=C2C(=C[C@@](C)(COS(C)(=O)=O)[C@@H]2O)C(=O)[C@](C)(O)C12CC2` the growth was -54.8% (active). Compound `CC(=O)Oc1ccc(Cl)cc1` has a growth of 93.6%. `O=[N+]([O-])/C=C/c1ccc(Cl)cc1[N+](=O)[O-]` was tested, and the growth was -55.9% (active). `COC(=O)[C@@H](C)C[C@H](Cc1ccccc1)NC(=O)c1cccc([C@@H](C[C@H](C(C)C)N(C)C(=O)[C@@H](NC(=O)[C@H]2CCCCN2C)C2CC2)OC(C)=O)n1` gave a growth of 35.3%. Work on `CCN(CC)CCn1c(=O)n(C)c2ccccc21` yielded a growth of 100%. With `Brc1ccc2c(c1)c(-c1nc(-c3c[nH]c4ncccc34)cs1)cn2CCN1CCOCC1` the growth was 34.2%. `COC(=O)CC[C@H](Cc1ccccc1)NC(=O)c1csc([C@@H](C[C@H](C(C)C)N(C)C(=O)[C@@H](NC(=O)[C@H]2CCCCN2C)C(C)C)OC(C)=O)n1` gave a growth of 66.9%. `CN1CCN(C(=O)COc2ccc(/C=C3\CC4C5CC=C6CC(Cl)CCC6(C)C5CCC4(C)C3=O)cc2)CC1` (configuration not stated) gave a growth of 66.6%. `C[C@@H]1CCC2[C@@H](C)[C@H](OC(=O)CCC(=O)NCCNC(=O)Cc3cc(=O)oc4cc(N(C)C)ccc34)O[C@@H]3O[C@]4(C)CC[C@@H]1C23OO4` (some centres not stated) showed a growth of 63.7%. In the case of `O=S(=O)(F)c1ccc(Cl)cc1`, the growth is reported as 121%. Compound `C=CCCCN=C=S` has a growth of 33.9%. With `COc1ccc2c(c1)NC1=C(C(=O)OC1)C2c1cc(OC)c(OC)c(OC)c1` (configuration not stated) the growth was -16.3% (active). With `CC1=C[C@H]2O[C@@H]3C[C@H]4OC(=O)/C=C\C=C\[C@H]([C@@H](C)O)OCC/C(C)=C/C(=O)OC[C@@]2(CC1)[C@]4(C)[C@]31CO1` the growth was -63.8% (active). Compound `CC[C@]12C=CCN3CC[C@]4(C(=C(C(=O)OC)C1)Nc1cc(OC)c(OC(C)=O)cc14)[C@@H]32` has a growth of 50.3%. With `Cc1cc(-c2nc3cc(F)ccc3[se]2)cc(F)c1N` the growth was -39% (active). `CC[C@@H]1[C@@H](C)O[C@@](O)([C@@H](C)[C@H](O)[C@H](C)[C@H]2OC(=O)/C=C/C=C/[C@H](C)[C@@H]([C@@H](C)[C@@H](O)[C@H](C)[C@@]3(O)C[C@@H](O[C@H]4C[C@@H](O)[C@H](O)C(C)O4)[C@H](CC)[C@@H](C)O3)OC(=O)/C=C/C=C/[C@@H]2C)C[C@H]1O[C@@H]1C[C@@H](O)[C@H](O)C(C)O1` (some centres not stated) was tested, and the growth was -83.6% (active). Work on `COC(=O)C1=CO[C@@H](C)[C@@H]2CN3CCc4c([nH]c5cc(OC)ccc45)[C@@H]3C[C@H]12` yielded a growth of 107%. For `CC1=C2C(=C[C@@](C)(COC(=O)c3ccc(S(=O)(=O)F)cc3)[C@@H]2OC(=O)c2ccc(S(=O)(=O)F)cc2)C(=O)[C@](C)(O)C12CC2`, the growth was -76.8% (active). Compound `C/C1=C/C(=O)O[C@@H]2C[C@@H](CC[C@H](C)/C=C\C=C\CC1)O[C@@](O)([C@@H]1CSC(=O)N1CO)C2` has a growth of 10.3%. With `O=C(CCl)NCNC(=O)CCl` the growth was 96.8%. For `COc1ccc(/C=C(\C)[N+](=O)[O-])cc1OC`, the growth was -77.3% (active). With `C#C[C@]1(OC(=O)CCCCCC)CC[C@H]2[C@@H]3CCC4=CC(=O)CC[C@@H]4[C@H]3CC[C@@]21C` the growth was 39.6%. For `C/C=C/CC(C)C(O)[C@H](NC(=O)[C@@H]1CCCN1C(=O)C(C)(C)NC(=O)CCCCCCCCC)C(=O)NC(C)(C)C(=O)N[C@@H](CCC(N)=O)C(=O)N[C@H](CCC(N)=O)C(=O)NC(C)(C)C(=O)NC(C)(C)C(=O)N[C@@H](CCC(N)=O)C(=O)N[C@H](CC(C)C)C(=O)N[C@H](CO)CC(C)C` (some centres not stated), the growth was -75.9% (active) and -84.9% (active). For `CC1=C2[C@@H](CC1)[C@]1(C)O[C@@](C(C)C)(C[C@H]1O)[C@H]2OC(=O)C1CC1c1ccccc1` (some centres not stated), the growth was 94.6%. Work on `CCOc1ccc(C(O)CN(C)Cc2ccccc2)cc1Cl` (configuration not stated) yielded a growth of 100%.
